# Results from article PMC3218832.
# Legend:
# Experiment in all cases: protein binding microarray; high values mean tight binding
# Details in all cases: dsDNA, one strand shown
# RELARELA (p65 homodimer) = RELARELA (p65 homodimer) (Homo sapiens, UniProt Q04206 1-307)
# p50p50 homodimer = p50p50 homodimer (Homo sapiens, UniProt P19838 7-356)
# p52p52 homodimer = target: T1, p52p52 homodimer (Homo sapiens, UniProt Q00653 4-332)
# T1 sequence: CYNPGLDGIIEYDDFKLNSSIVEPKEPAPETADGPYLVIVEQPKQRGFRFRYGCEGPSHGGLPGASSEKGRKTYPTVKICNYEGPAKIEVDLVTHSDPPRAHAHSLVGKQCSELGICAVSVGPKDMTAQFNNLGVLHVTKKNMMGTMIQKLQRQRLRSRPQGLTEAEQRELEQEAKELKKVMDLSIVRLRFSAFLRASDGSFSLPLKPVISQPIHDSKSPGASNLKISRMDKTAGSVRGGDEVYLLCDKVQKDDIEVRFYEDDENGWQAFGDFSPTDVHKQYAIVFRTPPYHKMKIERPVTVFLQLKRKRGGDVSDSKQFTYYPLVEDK
# [1] = target: RELA (p65) subunit of heterodimer;p50 subunit (Homo sapiens;Homo sapiens, UniProt Q04206;P19838 1-307;7-356)
# [2] = target: RELA (p65) subunit of heterodimer;p52 subunit (Homo sapiens;Homo sapiens, UniProt Q04206;Q00653 1-307;4-332)
# RELB subunit;p50 subunit = RELB subunit;p50 subunit (Homo sapiens;Homo sapiens, UniProt Q01201;P19838 120-401;7-356)
# RELB subunit;p52 subunit = target: T2, RELB subunit;p52 subunit (Homo sapiens;Homo sapiens, UniProt Q01201;Q00653 120-401;4-332)
# T2 sequence 1: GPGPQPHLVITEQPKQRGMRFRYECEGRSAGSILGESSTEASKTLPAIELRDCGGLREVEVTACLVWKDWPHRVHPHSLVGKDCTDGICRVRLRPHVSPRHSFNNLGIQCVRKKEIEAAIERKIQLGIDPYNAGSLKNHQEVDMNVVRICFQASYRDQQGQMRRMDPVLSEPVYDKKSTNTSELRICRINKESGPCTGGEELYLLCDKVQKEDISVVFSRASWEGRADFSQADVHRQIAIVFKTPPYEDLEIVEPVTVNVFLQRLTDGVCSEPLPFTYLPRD
# T2 sequence 2: T1 sequence
# [3] = target: C-Rel subunit;p50 subunit (Homo sapiens;Homo sapiens, UniProt Q04864;P19838 1-285;7-356)
# [4] = target: T3, C-Rel subunit;p52 subunit (Homo sapiens;Homo sapiens, UniProt Q04864;Q00653 1-285;4-332)
# T3 sequence 1: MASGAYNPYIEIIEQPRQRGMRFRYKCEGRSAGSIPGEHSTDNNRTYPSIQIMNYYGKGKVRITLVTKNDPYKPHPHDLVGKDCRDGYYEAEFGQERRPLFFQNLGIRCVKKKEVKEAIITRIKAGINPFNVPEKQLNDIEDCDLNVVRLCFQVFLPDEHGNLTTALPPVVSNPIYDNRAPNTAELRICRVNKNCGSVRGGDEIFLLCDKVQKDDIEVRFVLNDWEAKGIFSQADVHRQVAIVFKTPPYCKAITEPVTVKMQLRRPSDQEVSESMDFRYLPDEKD
# T3 sequence 2: T1 sequence
# RELARELA (p65 homodimer), sequence (Q04206 1-307): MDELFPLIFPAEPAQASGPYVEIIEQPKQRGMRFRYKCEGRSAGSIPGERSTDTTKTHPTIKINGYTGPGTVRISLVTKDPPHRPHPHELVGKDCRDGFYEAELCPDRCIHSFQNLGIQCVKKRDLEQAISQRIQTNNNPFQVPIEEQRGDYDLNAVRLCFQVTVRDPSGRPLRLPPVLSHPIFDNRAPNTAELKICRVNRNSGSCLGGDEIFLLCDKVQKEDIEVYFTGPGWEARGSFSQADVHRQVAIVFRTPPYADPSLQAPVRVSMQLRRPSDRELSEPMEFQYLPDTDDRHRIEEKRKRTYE
# RELA (p65) subunit of heterodimer;p50 subunit, sequence (Q04206 1-307, chain 1 of 2): as the sequence (Q04206 1-307) above
# RELA (p65) subunit of heterodimer;p50 subunit, sequence (P19838 7-356, chain 2 of 2): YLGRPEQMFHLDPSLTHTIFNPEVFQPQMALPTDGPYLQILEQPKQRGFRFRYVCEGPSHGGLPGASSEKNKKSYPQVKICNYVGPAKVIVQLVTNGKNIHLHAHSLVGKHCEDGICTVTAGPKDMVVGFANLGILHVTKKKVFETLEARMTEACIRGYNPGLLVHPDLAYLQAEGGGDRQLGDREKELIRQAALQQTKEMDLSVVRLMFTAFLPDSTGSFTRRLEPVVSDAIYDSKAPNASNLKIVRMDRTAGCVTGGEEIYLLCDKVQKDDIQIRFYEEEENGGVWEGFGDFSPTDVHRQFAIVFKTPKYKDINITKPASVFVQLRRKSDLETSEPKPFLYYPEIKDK
# p50p50 homodimer, sequence (P19838 7-356): as the sequence (P19838 7-356, chain 2 of 2) above
Sequence,binding signal (RELARELA (p65 homodimer)) [z-score],binding signal (p50p50 homodimer) [z-score],binding signal (p52p52 homodimer) [z-score],binding signal [1] [z-score],binding signal [2] [z-score],binding signal (RELB subunit;p50 subunit) [z-score],binding signal (RELB subunit;p52 subunit) [z-score],binding signal [3] [z-score],binding signal [4] [z-score]
CAGGAACTCCC,1.07,0.648,0.144,0.636,0.288,0.322,0.116,0.424,0.208
AGGTTTGTCCC,1.29,0.56,0.82,0.878,0.918,0.602,0.621,0.937,0.735
AAAAGTCTCCC,0.0565,0.0889,-0.045,0.215,0.0155,0.205,0.142,0.0274,-0.177
GGAAGCTTCCT,0.818,-1.04,-0.619,-0.33,-0.759,-1.01,-0.836,-0.977,-0.614
GAAATCGCCCC,0.357,0.544,0.298,0.401,0.557,0.494,0.759,0.842,0.389
CGAGACGTCCT,-0.768,-1.33,-0.73,-1.16,-0.933,-1.07,-0.949,-1.55,-0.864
AAGGTCACCCT,-0.86,-1.49,-0.495,-0.903,-0.928,-0.645,-0.697,-1.21,-0.77
AAAATTTTCCT,1.75,0.214,0.0641,0.434,0.225,-0.311,-0.176,0.47,0.322
GGGGTCGCCCC,0.508,0.472,2.74,1.36,2.18,1.44,1.61,0.866,1.5
CAAAAAGTCCC,2.29,1.2,2.38,1.75,1.58,2.23,1.75,1.53,2.25
GAAGTCTTCCC,0.246,-0.511,-0.37,-0.272,-0.339,-0.349,-0.537,0.175,-0.174
CAAATGGTCCT,-0.0232,-1.33,-0.481,-1.22,-0.808,-0.726,-0.534,-1.3,-0.727
GGAATGATCCC,-0.0862,-0.737,-0.387,-0.382,-0.396,-0.763,-0.764,-0.432,-0.264
CAGGTCGCCCC,-0.367,-0.385,-0.232,-0.268,-0.328,-0.18,-0.126,0.016,-0.13
CGGTGGATCCC,0.0568,0.42,2.32,0.748,1.33,0.911,1.38,0.293,1.43
GAGTGCCCCCT,-0.00724,1.11,0.614,0.954,0.871,0.913,1.16,0.836,0.745
